Compounds without any hit were thinned out: in the full panel of roughly 83,000, 20% have a hit.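 Cell lines were cultured in 96-well plates, exposed to a single compound concentration, and assessed for percent growth 48 hours later.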 Unmarked numbers belong to inactive results. Activity calls are given as the source filed them. The calls were made as follows: active = growth percent below 10; inactive = the rest.
Legend:
Experiment in all cases: NCI-60 one-dose screen, 48 h (100 = growth as untreated, 0 = no growth, -100 = all killed)
Details in all cases: 10 µM unless noted
HCT-15 colon = tested on: HCT-15 colon
SNB-75 CNS = tested on: SNB-75 CNS
SNB-19 CNS = tested on: SNB-19 CNS
U251 CNS = tested on: U251 CNS
PC-3 prostate = tested on: PC-3 prostate
SK-MEL-5 melanoma = tested on: SK-MEL-5 melanoma
UACC-62 melanoma = tested on: UACC-62 melanoma
LOX IMVI melanoma = tested on: LOX IMVI melanoma
SK-MEL-28 melanoma = tested on: SK-MEL-28 melanoma
SK-MEL-2 melanoma = tested on: SK-MEL-2 melanoma
EKVX NSCLC = tested on: EKVX NSCLC
SN12C renal = tested on: SN12C renal
UO-31 renal = tested on: UO-31 renal
TK-10 renal = tested on: TK-10 renal
ACHN renal = tested on: ACHN renal
CAKI-1 renal = tested on: CAKI-1 renal
A498 renal = tested on: A498 renal
CCRF-CEM leukemia = tested on: CCRF-CEM leukemia
MOLT-4 leukemia = tested on: MOLT-4 leukemia
HT29 colon = tested on: HT29 colon

SMILES | growth (HCT-15 colon) | growth (SNB-75 CNS) | growth (SNB-19 CNS) | growth (U251 CNS) | growth (PC-3 prostate) | growth (SK-MEL-5 melanoma) [%] | growth (UACC-62 melanoma) | growth (LOX IMVI melanoma) | growth (SK-MEL-28 melanoma) | growth (SK-MEL-2 melanoma) [%] | growth (EKVX NSCLC) [%] | growth (SN12C renal) | growth (UO-31 renal) | growth (TK-10 renal) | growth (ACHN renal) | growth (CAKI-1 renal) | growth (A498 renal) | growth (CCRF-CEM leukemia) | growth (MOLT-4 leukemia) | growth (HT29 colon) [%]
COc1ccc(/C=C/c2nc(Nc3ccc(S(=O)(=O)Nc4cc(C)on4)cc3)c3ccccc3n2)cc1 | 48.8% | 74.7% | 83.2% | 74.5% | 74.7% | 43.5 | 17.5% | 31.5% | 91.7% | 75.8 | 71.6 | 82.3% | 50.3% | 71.5% | 54.2% | 49.4% | 1.73% (active) | 49% | 70.6% | –
COc1ccc(N2CCN(c3ccc(NC4=C(Cl)C(=O)c5ncccc5C4=O)cc3)CC2)cc1 | 40.9% | 52.8% | 29.4% | 26.7% | 53% | 50.5 | 34.1% | 35.3% | 71% | 71.8 | 78.8 | 45.5% | 46.2% | 74.8% | 67.3% | 61.1% | – | 24.6% | 53.3% | –
COc1ccc(-c2nc(S(=O)(=O)c3ccccc3)c(S(=O)CC(=O)N3CCC(C)CC3)o2)cc1 (centres undefined) | -48.5% (active) | 72% | 57.6% | 66.2% | 40.9% | 72.8 | 17.9% | -4.12% (active) | 19.2% | 67.9 | 65.7 | -33.3% (active) | -65.9% (active) | 33.1% | -29.8% (active) | 34.5% | 83.8% | 1.85% (active) | – | –
COc1cc(/C=C/c2cc(O)c(C(C)=O)c(O)c2)cc2c1O[C@]1(C)CC[C@@H](O)C(C)(C)[C@H]1C2 | 42.8% | 7.67% (active) | 56.4% | 36.1% | 45.2% | 65.2 | 38.7% | 35.1% | 51.4% | 31.4 | 90.7 | 82.5% | 29.7% | 94.7% | 65% | 45% | – | 37.6% | 20.2% | –
C=C1C(=O)O[C@H]2[C@H]1CC/C(CNC(=O)CCc1ccc(OC)cc1)=C\CC[C@@]1(C)O[C@@H]21 | 37.1% | 116% | 80.3% | 87.9% | 72.1% | 92.8 | – | 70.3% | 59.5% | 74.5 | 71.4 | 35.9% | 53% | 33.5% | 31.6% | 38.1% | – | 4.85% (active) | 67.8% | –
COC(=O)/C=C1\S/C(=N\NC(=O)c2cc3ccc2/C=C\c2ccc(cc2)/C=C\3)N(c2ccccc2)C1=O | 0.337% (active) | 45.7% | 39.9% | 15.8% | -35.9% (active) | 69.3 | 25.2% | -27.8% (active) | 82.5% | 87 | 59 | 22.5% | 58.5% | 15.2% | 49.3% | – | – | 13% | 3.03% (active) | –
CN1CCN(C(=O)[C@]23CCC(C)(C)C[C@H]2C2=CC[C@@H]4[C@@]5(C)C/C(=C/c6cccnc6)C(=O)C(C)(C)[C@@H]5CC[C@@]4(C)[C@]2(C)CC3)CC1 | 41.4% | 82.1% | 65.4% | – | 19.1% | 49.8 | 52.8% | 68.5% | 77.9% | 81.5 | 78.8 | 57.8% | 38.6% | 89.5% | 66% | 66.6% | – | 33.3% | 20.5% | –
Cc1nc2sccn2c1-c1nc2sccn2c1/C=C1/C(=O)Nc2ccccc21 | 29.4% | 15.2% | 31.5% | 24.6% | 28.7% | 20.5 | 33.6% | 36.3% | 45.3% | 61 | 56.6 | 65.6% | 39.6% | 70.9% | 41.5% | 2.29% (active) | 5.72% (active) | 35% | – | –
CC(C)N1C(=O)/C(=C2\SC(=S)N(C(C)C)C2=O)SC1=S | 98.5% | 62.3% | 92.6% | 90.8% | 89.3% | 97.9 | – | 90% | 97.8% | 96.8 | 82.9 | 93.1% | 78.6% | 88.2% | 100% | 93.7% | 84.2% | 87.8% | 101% | –
COc1cc2cc(CN3CCN(c4nccc(-c5ccc6ccccc6c5)n4)CC3)c(=O)[nH]c2cc1OC | 21.2% | 104% | 76.7% | 22.9% | 60.7% | 85.4 | 95.1% | 90.2% | 102% | 97.8 | 94.5 | 51.7% | 74.9% | 91% | 75.7% | 99.5% | – | 49.1% | 54.1% | –
Cc1ccc(/C=N/NC(=O)CSc2nc3ccccc3c(=O)n2Cc2ccc(S(N)(=O)=O)cc2)cc1 | 89.3% | 71% | 89.9% | 93.9% | 89.3% | 74.4 | 78.1% | 82.9% | 93.2% | 94 | 90.8 | 97.3% | 80.8% | 106% | 100% | 64% | – | 87.8% | 86.8% | –
Cc1ccc(C(=O)/C(=C\c2ccc([N+](=O)[O-])cc2)S(=O)Cc2ccc(F)cc2)cc1 (centres undefined) | 7.72% (active) | 57.1% | 41.2% | -7.84% (active) | -0.882% (active) | 64.6 | -34.5% (active) | -39% (active) | 17.3% | 62.3 | 58.5 | -52.1% (active) | -46.1% (active) | 17.6% | -1.53% (active) | 30.3% | 68.7% | 3.64% (active) | – | –
O=C(CSc1nc2ccccc2[nH]1)NCc1ccccc1 | – | 74.5% | 97.8% | 106% | 98.8% | 102 | 95.2% | 98.3% | 102% | 120 | 101 | 95.8% | 83.6% | 4.87% (active) | 95.4% | 82.1% | 105% | 103% | – | 99.4
CCCCCCOc1ccc(/C=N/Nc2cc(C)nc3ccc(Cl)cc23)cc1 | -87.2% (active) | -44.6% (active) | 2.26% (active) | -68.2% (active) | -39.4% (active) | 81.4 | 76.8% | -94.5% (active) | -30.3% (active) | 93.9 | 56.2 | -84.6% (active) | -89.8% (active) | -51.4% (active) | -92% (active) | 3.33% (active) | – | -9.5% (active) | -26% (active) | –
COc1cc(F)c(/C=C/c2cc(/C=C/c3cc(OC)c(OC)cc3F)on2)cc1OC | 82.1% | 98.2% | 76.8% | 83.1% | 74% | 91.9 | 66.1% | 81.9% | 82.7% | 76.3 | 102 | 91.6% | 91.2% | 100% | 80% | 90.1% | – | 91.9% | 91.1% | –
COC(=O)C(OC(C)=O)C(OC(C)=O)c1ccc(OC)c(OC)c1 (centres undefined) | 97.8% | 96.4% | 103% | 97.5% | 81.5% | 97.7 | 100% | 90% | 102% | 96.5 | 107 | 101% | 106% | 115% | 104% | 101% | – | 94.9% | 85.5% | –
COc1cccc(-c2nc3occn3c2-c2ccnc(NCCCNS(=O)(=O)c3ccc(C(F)(F)F)cc3)n2)c1 | 85.3% | 103% | 105% | 84.1% | 75.9% | 68.6 | 67.3% | 87.5% | 97.5% | 92.3 | 92.8 | 85.4% | 71.5% | 106% | 89.3% | 75.3% | – | 93.9% | 69% | –

Source: PubChem BioAssay (NCI)
